The structures appear in SMILES notation. The panel holds about 83,000 compounds, 20% with a hit somewhere; the sample as a whole holds those more often.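 Treatment: one concentration, 48 hours, 96-well format. Scoring: percent growth, with anything below 10 considered active.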 The source made the active and inactive calls.

One assay relates to BT-549 breast. The assay is described as follows: NCI-60 one-dose screen, 48 h (100 = growth as untreated, 0 = no growth, -100 = all killed). Particulars: 10 µM unless noted.
As to `CCOC(=O)C(C#N)C1CCCCC1` (centres undefined), the growth is 90.1% (inactive).

Turning to `Cc1nc2nc(N)nc(N)c2nc1C`, the growth is 89.4% (inactive).

Regarding `Cc1cc2cc3cc(C)c(N(C)C)cc3[n+](C)c2cc1N(C)C`, the growth was -28.7% (active).

Consider `COc1ccc(C(=O)COc2ccc(/C=C3\Oc4ccc(Cl)cc4C3=O)cc2)cc1`, for which the growth is 98.1% (inactive).

Turning to `O=C(/C=C/c1ccc(B(O)O)cc1)/C=C/c1ccc(B(O)O)cc1`, the growth was -11.8% (active).

Turning to `CNC(=O)c1cc(Oc2ccc3nc(NC(=O)Nc4ccc(CN5CCOCC5)c(C(F)(F)F)c4)sc3c2)ccn1`, the growth was 12.2% (inactive).

In the case of `Nc1ccc(N2CCOCC2)cc1`, the growth is 82.1% (inactive).

Consider `CCCCCCCCCc1cc(CN2CCCCC2)c(O)c(CN2CCCCC2)c1`, for which the growth is 70.1% (inactive).

As for `COc1cc(NC(N)=NCC(C)(C)COc2ccc(C(F)(F)F)cc2)cnc1C#N`, the growth is 75.4% (inactive).

For the molecule `CN(C)c1ccc(/C=C\C2=[N+](C)c3ccccc3C2(C)C)cc1`, the growth is -4.12% (active).

For the molecule `COc1nc2c(cc1S(=O)(=O)c1ccccc1)CCc1c-2cnn1-c1ccc(Cl)cc1`, the growth is 109% (inactive).

As for `COC(=O)C12C3C(=O)N(c4ccc(OC)cc4)C(=O)C3C(c3cn(-c4ccccc4)nc3C)N1[C@H](c1cn(-c3ccccc3)nc1C)[C@@H]1C(=O)N(c3ccc(OC)cc3)C(=O)[C@@H]12` (some centres undefined), the growth is 113% (inactive).

For the molecule `CCOC(=O)C(=Cc1ccccc1F)C(=O)OCC`, the growth was 87.4% (inactive).

For the molecule `Cc1cc(-c2nc3ccccc3s2)ccc1NC(=O)COc1ccc(Cl)cc1`, the growth is 105% (inactive).

With `COc1cc(OC)c(/C=C/S(=O)(=O)Cc2cnc(OC)c(N)c2)c(OC)c1`, the growth was 8.01% (active).

Regarding `COc1ccc(/C=C2\N=C3Sc4cc(Cl)ccc4C(=O)N3C2=O)cc1`, the growth was 114% (inactive).

Another assay has as its system MDA-MB-435 melanoma. The description is as above. Conditions: 10 µM unless noted.
Regarding `CCOC(=O)C(C#N)C1CCCCC1` (centres undefined), the growth is 97.6% (inactive).

`Cc1nc2nc(N)nc(N)c2nc1C`: the growth is 99.5% (inactive).

As to `Cc1cc2cc3cc(C)c(N(C)C)cc3[n+](C)c2cc1N(C)C`, the growth was 35.3% (inactive).

Regarding `O=[N+]([O-])c1cccc(-c2nc3sccn3c2-c2ccnc(NCCCNS(=O)(=O)c3cccc(F)c3)n2)c1`, the growth is -19.4% (active).

Regarding `Cc1ccc(Nc2nc(N)nc(Nc3ccc4ccccc4c3)n2)cc1`, the growth was 16.6% (inactive).

As for `COc1ccc(C(=O)COc2ccc(/C=C3\Oc4ccc(Cl)cc4C3=O)cc2)cc1`, the growth is 106% (inactive).

Consider `O=C(/C=C/c1ccc(B(O)O)cc1)/C=C/c1ccc(B(O)O)cc1`, for which the growth was -46.6% (active).

Take `CNC(=O)c1cc(Oc2ccc3nc(NC(=O)Nc4ccc(CN5CCOCC5)c(C(F)(F)F)c4)sc3c2)ccn1`: the growth is 13% (inactive).

Regarding `C=C1C(=O)O[C@H]2[C@H]1CC/C(Cn1cc(Cn3ccc4cc(Cl)ccc43)nn1)=C\CC[C@@]1(C)O[C@@H]21`, the growth is 1.14% (active).

With `CCCCCCCCCc1cc(CN2CCCCC2)c(O)c(CN2CCCCC2)c1`, the growth was 78.4% (inactive).

As to `COc1ccc2nc3cc(Cl)ccc3c(N3CCN(c4nccc(Nc5ccccc5)n4)CC3)c2c1`, the growth was 62% (inactive).

On to `COc1ccc(-c2nn(-c3ccccc3)cc2/C=C/C(=O)OCc2cn(-c3ccc(F)c(Cl)c3)nn2)cc1`, for which the growth is 65.3% (inactive).

Turning to `COc1ccc(C2CC(=O)Nc3c2c(C)nn3-c2nc3ccccc3[nH]2)cc1` (centres undefined), the growth was 99.9% (inactive).

`COc1cc(NC(N)=NCC(C)(C)COc2ccc(C(F)(F)F)cc2)cnc1C#N`: the growth is 61.1% (inactive).

In the case of `CSc1nc(NCCO)c(C#N)c(-c2cccc(N)c2)n1`, the growth was 105% (inactive).

In the case of `COc1cccc(/C=C2/C(=O)N(Cc3ccco3)SC2=S)c1OC`, the growth is 84.6% (inactive).

Regarding `COc1ccc2nc3cc(Cl)ccc3c(N3CCN(c4nccc(Nc5ccc(Cl)cc5)n4)CC3)c2c1`, the growth was 78.7% (inactive).

`NCc1cn2cc(Cl)sc2n1`: the growth is 113% (inactive).

Consider `COc1ccc(/C=C/C(=O)c2ccc(NC(=O)c3cc4cc5ccccc5nc4s3)cc2)cc1OC`, for which the growth was 102% (inactive).

Take `CC(=O)N1CC(Nc2ccc(OC(F)(F)F)cc2)=CC1=O`: the growth is -27.2% (active).

Regarding `COc1ccc(/C=N\NC(=O)CN2CCN(c3cc4c(cc3F)c(=O)c(C(=O)N/N=C/c3ccc(OC)cc3)cn4C3CC3)CC2)cc1`, the growth was 90.3% (inactive).

For `CN(C)c1ccc(/C=C\C2=[N+](C)c3ccccc3C2(C)C)cc1`, the growth was 3.88% (active).

For `COc1nc2c(cc1S(=O)(=O)c1ccccc1)CCc1c-2cnn1-c1ccc(Cl)cc1`, the growth is 90.8% (inactive).
